Test results from PubChem BioAssay (NCATS).
Where “and” joins values, the source holds several entries; their conditions need not be identical. Equal values may be shown once. Records with an inconclusive call do not appear. Entries that show only a call come without a potency. Calls of active or inactive are those of the source. Unless noted, the call rests on the fitted dose curve; in most records, active means well fitted curve in the direction sought with a large enough effect; inconclusive means small, poorly fitted or top-dose-only effect, or another doubt; inactive means no such curve, though single readings can be large; an effect the other way counts as inactive or inconclusive.

What was measured:
[1] = Cell Viability - Jurkat (AID 426;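 active means dose-dependent loss of cell ATP signal giving a full or clear fitted curve, ranked by lower potency value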; further: potency means the concentration at half of the fitted maximal effect); settings: qHTS
Procedure, shortened: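 qHTS, 1536-well; Jurkat E6-1, 5000 cells/well, complete medium; cpd 40 hr, 37 °C; CellTiter-Glo 20 min RT; luminescence. AC50 by Hill fit.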

[2] = Cell Viability - NIH 3T3 (AID 541); settings: NIH 3T3 cell viability, qHTS; activity change, negative = cytotoxicity: at 92.2 µM (top of the series); further: nearly all actives have a fitted effect of over 25% in size
Procedure, shortened: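 Luminescent ATP signal (CellTiter-Glo) served as the viability read-out after NIH 3T3 cells were exposed to compounds over a concentration range for 40 hr at 37 °C. Hill-equation modelling of concentration-response data gave AC50.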

[3] = Cell Viability - LYMP1-003 - Assay at 40 hr (AID 964); settings: LYMP1-003 lymphoblastoid viability; series mostly up to 92.2 µM; further: nearly all actives have a fitted effect of over 60% in size
Procedure, shortened: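 Cells were seeded at 2500 per well and incubated 5 hr at 37 C. Compounds were added across a concentration series and left 40 hr at 37 C. CellTiter-Glo was added for 30 min at room temperature before luminescence reading.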

[4] = Cell Viability - LYMP2-015 (AID 971); settings: LYMP2-015 lymphoblastoid cell viability; series mostly up to 92.2 µM; further: nearly all actives have a fitted effect of over 55% in size
Procedure, shortened: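 Luminescent ATP read-out (CellTiter-Glo) served as the viability measure after lymphoblastoid cells were exposed to compounds for 24 hours at 37 C. Concentration-response data were fitted with the Hill equation to give AC50.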

[5] = biological target: Peroxisome proliferator-activated receptor delta (Homo sapiens) (UniProt Q03181); experiment: qHTS assay for small molecule agonists of peroxisome proliferator-activated receptor delta signaling (AID 588534; calls by dose curve); settings: HEK293T PPARdelta-UAS-bla, beta-lactamase ratio, 18 h; series mostly up to 76.7 µM
Procedure, shortened: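 Fluorescence from CCF4 substrate cleavage by beta-lactamase reporter, read 2 hrs at RT, measured agonist activity. Compounds were tested with 18 hrs exposure at 37 C. Concentration-response data fitted to Hill equation.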

[6] = qHTS assay for small molecule antagonists of peroxisome proliferator-activated receptor delta signaling (AID 588535; active means well fitted inhibition curve with a large enough effect in the signal ratio, with a control signal flat, not every such curve was filed as active; the % refers to the signal ratio;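 on max response: cells co-treated with a PPAR-delta agonist as stimulator during compound exposure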); settings: HEK293T PPARd-UAS-bla, beta-lactamase FRET ratio, 18 h; 460 nm channel
Procedure, shortened: (§1)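 Reporter: UAS-bla under PPAR-delta response element, HEK293T host. Medium: 2% charcoal/dextran FBS. Dosing: titration, 18 hrs, 37 C. Detection: CCF4, 2 hrs RT, 405 ex/460 and 530 em.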

[7] = biological target: Peroxisome proliferator-activated receptor delta (Homo sapiens) (UniProt Q03181); experiment: as above; settings: HEK293T PPARd-UAS-bla, beta-lactamase FRET ratio, 18 h; series mostly up to 76.7 µM
Procedure, shortened: as §1

[8] = biological target: Peroxisome proliferator-activated receptor gamma (Homo sapiens) (UniProt P37231); experiment: qHTS assay for small molecule antagonists of peroxisome proliferator-activated receptor gamma signaling (AID 588537; active means well fitted inhibition curve with a large enough effect in the signal ratio, with a control signal flat, not every such curve was filed as active; the % refers to the signal ratio;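 further: reporter cells co-stimulated with 50 nM rosiglitazone agonist during compound treatment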); settings: HEK293 PPARg-UAS-bla, beta-lactamase ratio, antagonist mode; series mostly up to 76.8 µM
Procedure, shortened: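 We seeded GeneBLAzer HEK293 reporter cells at 3000 per well, allowed 6-6.5 h attachment at 37 C, then co-treated with test compound titrations and 50 nM rosiglitazone overnight (16 h). Inhibition was quantified from 460/530 nm emission ratios.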

[9] = biological target: Vitamin D3 receptor (Homo sapiens) (UniProt P11473); experiment: qHTS assay for small molecule antagonists of vitamin D receptor signaling (AID 588541; calls by dose curve;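 further: receptor activated by calcitriol during compound treatment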); settings: HEK293T VDR-UAS-bla, beta-lactamase ratio, antagonist mode; series mostly up to 76.7 µM
Procedure, shortened: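 VDR-UAS-bla HEK293T cells (2000/well, 2% charcoal-stripped FBS) were treated with titrated compounds plus 1-alpha,25-dihydroxyvitamin D3 (50 nM or 3 nM final) for 16 h at 37 C. CCF4 beta-lactamase fluorescence was read; Hill fits gave IC50.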

[10] = qHTS assay for small molecule activators of the p53 signaling pathway (AID 651743; active means well fitted activation curve with a large enough effect in the signal ratio, not every such curve was filed as active; the % refers to the signal ratio); settings: HCT-116 p53RE-bla, beta-lactamase FRET ratio, 16 h; activation: stronger effect = higher value
Procedure, shortened: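 Cell-based beta-lactamase reporter (p53 response elements, HCT-116 background). After a 5-hour preincubation, cells received compound for 16 hours at 37 C; substrate development ran 2 hours at room temperature.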

[11] = qHTS assay for environmental chemicals that activate the Aryl hydrocarbon Receptor (AhR) signaling pathway (AID 651777); settings: 1A2-DRE human hepatoma cells, luciferase, 24 h; activation: stronger effect = higher value; further: nearly all actives have a fitted effect of over 15% in size
Procedure, shortened: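 Quantitative HTS in stably transfected human liver-derived cells whose luciferase gene sits downstream of the CYP1A2 promoter and dioxin response element. After 24 hr exposure at 37 C, One-Glo luminescence was measured.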

[12] = biological target: Nuclear receptor ROR-gamma (Homo sapiens) (UniProt P51449); experiment: qHTS assay for small molecule antagonists of the retinoid-related orphan receptor gamma (ROR-gamma) signaling pathway (AID 651802); settings: ROR-gamma antagonist cell reporter assay; series mostly up to 92.2 µM;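 further: luciferase reporter luminescence driven by ROR response element; nearly all actives have a fitted effect of over 60% in size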
Procedure, shortened: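 CHO, TET-inducible ROR + RORE-LUC reporter, 1536-well qHTS. Compound pinned, doxycycline added, 16hr 37C/5% CO2. ONE-Glo, 30 min RT, luminescence; signal drop scored as antagonism.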

[13] = qHTS assay for small molecule antagonists of the retinoid-related orphan receptor gamma (ROR-gamma) signaling pathway - cell viability counter screen (AID 720652; active means well fitted curve in the direction sought with a large enough effect in the repeat runs; an effect the other way counts as inactive or inconclusive;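 further: compound exposure lasted 16 hr before ATP read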); settings: RORgamma reporter cell line viability counter screen; series mostly up to 92.2 µM
Procedure, shortened: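 Luminescence from CellTiter-Glo after 30 min at room temperature reported cellular ATP as the cytotoxicity measure. Cells were the CHO reporter line with doxycycline-induced ROR-gamma expression, exposed to compound for 16 hr at 37 C.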

[14] = Cell Viability - LYMP2-002 (AID 977); settings: LYMP2-002 lymphoblastoid cell viability, qHTS; series mostly up to 92.2 µM
Procedure, shortened: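 Luminescent ATP readout (CellTiter-Glo, 30 min room temperature) after 24 h compound exposure at 37 C of a human lymphoblastoid line, 2500 cells/well. AC50 values derived by standard Hill fitting of qHTS concentration-response data.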

[15] = biological target: Glucocorticoid receptor (Homo sapiens) (UniProt P04150); experiment: qHTS assay for small molecule agonists of glucocorticoid receptor signaling (AID 588532; active means well fitted curve in the direction sought with a large enough effect in the signal ratio, with a control signal flat; the % refers to the signal ratio); settings: HeLa MMTV-bla, beta-lactamase ratio, agonist, 18 h; stronger effect = higher value; percent of dexamethasone control, DMSO zero
Procedure, shortened: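 Titration series, up to 92 uM, applied to GRE-bla HeLa cells for 18 h at 37 C. Detection by CCF4 FRET substrate after 2 h at RT.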

[16] = biological target: Glucocorticoid receptor (Homo sapiens) (UniProt P04150); experiment: qHTS assay for small molecule antagonists of glucocorticoid receptor signaling (AID 588533; active means well fitted inhibition curve with a large enough effect in the signal ratio, with a control signal flat, not every such curve was filed as active; the % refers to the signal ratio;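 further: cells stimulated with 2 nM dexamethasone as agonist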); settings: HeLa MMTV-bla, GRE beta-lactamase ratio, antagonist mode, 18 h; series mostly up to 76.8 µM
Procedure, shortened: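 Antagonist-mode qHTS: compound titrations added to GRE-bla HeLa cells, then dexamethasone 2 nM final; 18 h, 37 C. CCF4 FRET fluorescence normalized to dexamethasone and DMSO; IC50 from Hill fit.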

[17] = qHTS assay for small molecule agonists of the antioxidant response element (ARE) signaling pathway (AID 651741; active means well fitted activation curve with a large enough effect in the signal ratio; the % refers to the signal ratio); settings: HepG2 ARE-bla reporter, beta-lactamase FRET ratio, 16 h; series mostly up to 96 µM
Procedure, shortened: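 Compounds in DMSO are pinned onto HepG2 ARE-bla cells (2,000/well) that were preincubated 5 h; plates stay 16 h at 37 C, then beta-lactamase activity is detected with LiveBLAzer B/G substrate by fluorescence.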

[18] = biological target: Estrogen receptor (Homo sapiens) (UniProt P03372); experiment: qHTS assay for small molecule antagonists of estrogen receptor alpha signaling (AID 588513; active means well fitted curve in the direction sought with a large enough effect in the signal ratio, with a control signal flat, not every such curve was filed as active; the % refers to the signal ratio); settings: ER-alpha-UAS-bla HEK293, beta-lactamase ratio, antagonist mode; series mostly up to 76.9 µM
Procedure, shortened: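 Antagonist mode: inhibition of 0.5 nM 17-beta-estradiol-driven beta-lactamase reporter in HEK 293 ER-alpha-UAS-bla cells, 18 h at 37C, CCF4 readout after 2 h at RT. Normalised to estradiol and DMSO; titration fitted to Hill.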

[19] = biological target: Estrogen receptor (Homo sapiens) (UniProt P03372); experiment: qHTS assay for small molecule agonists of estrogen receptor alpha signaling (AID 588514; calls by dose curve; further: nearly all actives have a fitted effect of over 70% in size); settings: ER-alpha-UAS-bla HEK293, beta-lactamase ratio, 18 h; series mostly up to 76.8 µM
Procedure, shortened: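 Cells were plated at 5000/well, incubated 4 hrs at 37 C, dosed with compound titration series, incubated 18 hrs at 37 C, loaded with CCF4 dye for 2 hrs at RT, then fluorescence was read.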

[20] = biological target: Bile acid receptor (Homo sapiens) (UniProt Q96RI1); experiment: qHTS assay for small molecule agonists of farnesoid X receptor signaling (AID 588527; calls by dose curve); settings: HEK293T FXR-UAS-bla, beta-lactamase ratio, 16 h; stronger effect = higher value
Procedure, shortened: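 Quantitative HTS used FXR-UAS-bla HEK293T cells with 16 h compound incubation at 37 C. EC50 values came from concentration-response curves normalized to chenodeoxycholic acid.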

Chain of Vitamin D3 receptor (Homo sapiens) (P11473 whole entry, looked up): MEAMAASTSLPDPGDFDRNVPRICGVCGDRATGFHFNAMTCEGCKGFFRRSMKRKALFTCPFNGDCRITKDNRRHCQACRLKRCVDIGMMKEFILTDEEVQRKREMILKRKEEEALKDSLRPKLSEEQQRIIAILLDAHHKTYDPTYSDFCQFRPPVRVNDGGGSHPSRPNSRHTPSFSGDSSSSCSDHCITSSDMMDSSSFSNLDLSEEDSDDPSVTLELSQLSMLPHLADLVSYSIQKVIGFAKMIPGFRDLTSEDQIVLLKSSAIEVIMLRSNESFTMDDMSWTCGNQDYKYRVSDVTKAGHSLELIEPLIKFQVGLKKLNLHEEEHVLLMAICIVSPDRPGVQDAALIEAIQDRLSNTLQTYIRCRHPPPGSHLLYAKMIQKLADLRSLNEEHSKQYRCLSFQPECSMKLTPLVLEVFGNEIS
Chain of Glucocorticoid receptor (Homo sapiens) (P04150 whole entry, looked up): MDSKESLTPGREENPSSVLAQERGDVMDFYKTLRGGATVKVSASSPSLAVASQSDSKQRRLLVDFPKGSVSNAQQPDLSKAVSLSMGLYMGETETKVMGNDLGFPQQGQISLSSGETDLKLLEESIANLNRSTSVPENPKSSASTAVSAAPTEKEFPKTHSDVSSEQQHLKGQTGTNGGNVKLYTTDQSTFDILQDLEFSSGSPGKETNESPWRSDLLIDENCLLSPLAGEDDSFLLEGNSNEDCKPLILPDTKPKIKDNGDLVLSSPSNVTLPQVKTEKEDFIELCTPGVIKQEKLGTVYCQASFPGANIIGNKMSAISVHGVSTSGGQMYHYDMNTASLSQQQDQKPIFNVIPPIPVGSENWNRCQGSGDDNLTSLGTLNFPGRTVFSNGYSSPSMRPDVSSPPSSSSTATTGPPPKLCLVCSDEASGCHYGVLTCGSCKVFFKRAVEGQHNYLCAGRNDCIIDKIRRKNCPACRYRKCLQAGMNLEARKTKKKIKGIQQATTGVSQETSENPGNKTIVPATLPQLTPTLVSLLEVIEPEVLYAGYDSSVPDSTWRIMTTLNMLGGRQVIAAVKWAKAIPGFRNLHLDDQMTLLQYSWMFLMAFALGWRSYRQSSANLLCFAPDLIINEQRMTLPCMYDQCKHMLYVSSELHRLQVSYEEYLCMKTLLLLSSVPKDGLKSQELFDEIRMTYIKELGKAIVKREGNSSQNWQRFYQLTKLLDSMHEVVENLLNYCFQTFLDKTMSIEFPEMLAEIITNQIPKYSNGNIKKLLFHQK
Chain of Estrogen receptor (Homo sapiens) (P03372 whole entry, looked up): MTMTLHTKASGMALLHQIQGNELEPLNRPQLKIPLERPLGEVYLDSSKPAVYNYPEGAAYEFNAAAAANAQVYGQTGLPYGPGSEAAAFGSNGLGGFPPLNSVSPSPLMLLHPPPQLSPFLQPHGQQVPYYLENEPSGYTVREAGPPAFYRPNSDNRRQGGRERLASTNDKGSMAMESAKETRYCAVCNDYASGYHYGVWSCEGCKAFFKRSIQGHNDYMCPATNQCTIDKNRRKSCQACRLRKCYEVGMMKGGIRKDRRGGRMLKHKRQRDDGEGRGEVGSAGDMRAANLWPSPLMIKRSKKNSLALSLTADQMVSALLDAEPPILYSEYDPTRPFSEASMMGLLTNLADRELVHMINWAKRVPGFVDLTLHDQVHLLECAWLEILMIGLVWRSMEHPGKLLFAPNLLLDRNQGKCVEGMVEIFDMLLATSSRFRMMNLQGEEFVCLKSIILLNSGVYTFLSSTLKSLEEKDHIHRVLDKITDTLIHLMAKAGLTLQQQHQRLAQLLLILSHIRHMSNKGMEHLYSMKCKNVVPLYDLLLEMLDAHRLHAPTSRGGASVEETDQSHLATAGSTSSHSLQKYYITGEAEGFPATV
Chain of Peroxisome proliferator-activated receptor delta (Homo sapiens) (Q03181 whole entry, looked up): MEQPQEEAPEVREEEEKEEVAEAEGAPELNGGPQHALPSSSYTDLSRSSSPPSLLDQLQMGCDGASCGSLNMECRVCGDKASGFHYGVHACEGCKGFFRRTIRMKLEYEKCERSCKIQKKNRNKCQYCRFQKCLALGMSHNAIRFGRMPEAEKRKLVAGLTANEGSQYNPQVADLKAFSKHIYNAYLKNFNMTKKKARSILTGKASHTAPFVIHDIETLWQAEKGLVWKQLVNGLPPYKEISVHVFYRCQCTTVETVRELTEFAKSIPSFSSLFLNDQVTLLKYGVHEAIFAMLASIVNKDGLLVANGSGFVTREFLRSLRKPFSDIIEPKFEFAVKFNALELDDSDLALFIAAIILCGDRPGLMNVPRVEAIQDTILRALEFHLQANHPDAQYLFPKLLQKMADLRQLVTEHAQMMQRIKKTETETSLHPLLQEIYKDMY
Chain of Nuclear receptor ROR-gamma (Homo sapiens) (P51449 whole entry, looked up): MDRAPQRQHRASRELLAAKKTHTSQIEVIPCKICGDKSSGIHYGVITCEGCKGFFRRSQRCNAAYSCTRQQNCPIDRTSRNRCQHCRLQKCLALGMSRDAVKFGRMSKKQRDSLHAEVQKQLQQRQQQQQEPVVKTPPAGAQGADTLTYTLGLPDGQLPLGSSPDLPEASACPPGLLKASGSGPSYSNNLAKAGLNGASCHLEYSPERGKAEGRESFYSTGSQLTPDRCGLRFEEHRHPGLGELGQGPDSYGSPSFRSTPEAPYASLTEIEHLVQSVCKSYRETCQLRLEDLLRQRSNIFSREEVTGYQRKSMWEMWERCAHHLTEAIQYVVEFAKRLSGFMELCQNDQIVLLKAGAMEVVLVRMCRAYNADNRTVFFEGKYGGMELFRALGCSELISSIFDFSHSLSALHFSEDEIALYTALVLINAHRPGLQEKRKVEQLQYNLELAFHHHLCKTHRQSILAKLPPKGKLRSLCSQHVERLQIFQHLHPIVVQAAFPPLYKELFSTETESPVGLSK
Chain of Peroxisome proliferator-activated receptor gamma (Homo sapiens) (P37231 whole entry, looked up): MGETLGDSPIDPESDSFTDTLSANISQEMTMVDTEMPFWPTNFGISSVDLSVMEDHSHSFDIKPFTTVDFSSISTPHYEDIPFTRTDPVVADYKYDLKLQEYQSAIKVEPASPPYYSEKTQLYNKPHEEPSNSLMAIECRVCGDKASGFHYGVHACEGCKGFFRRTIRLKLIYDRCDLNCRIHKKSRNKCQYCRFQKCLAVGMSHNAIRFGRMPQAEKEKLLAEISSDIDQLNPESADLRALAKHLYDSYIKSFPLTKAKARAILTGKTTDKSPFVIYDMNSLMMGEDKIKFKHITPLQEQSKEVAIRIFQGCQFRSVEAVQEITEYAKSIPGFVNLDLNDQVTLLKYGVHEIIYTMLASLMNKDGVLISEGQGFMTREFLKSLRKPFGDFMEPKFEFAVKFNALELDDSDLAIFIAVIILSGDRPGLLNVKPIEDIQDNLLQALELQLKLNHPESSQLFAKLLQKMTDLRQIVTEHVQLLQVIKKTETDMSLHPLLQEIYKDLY
Chain of Bile acid receptor (Homo sapiens) (Q96RI1 whole entry, looked up): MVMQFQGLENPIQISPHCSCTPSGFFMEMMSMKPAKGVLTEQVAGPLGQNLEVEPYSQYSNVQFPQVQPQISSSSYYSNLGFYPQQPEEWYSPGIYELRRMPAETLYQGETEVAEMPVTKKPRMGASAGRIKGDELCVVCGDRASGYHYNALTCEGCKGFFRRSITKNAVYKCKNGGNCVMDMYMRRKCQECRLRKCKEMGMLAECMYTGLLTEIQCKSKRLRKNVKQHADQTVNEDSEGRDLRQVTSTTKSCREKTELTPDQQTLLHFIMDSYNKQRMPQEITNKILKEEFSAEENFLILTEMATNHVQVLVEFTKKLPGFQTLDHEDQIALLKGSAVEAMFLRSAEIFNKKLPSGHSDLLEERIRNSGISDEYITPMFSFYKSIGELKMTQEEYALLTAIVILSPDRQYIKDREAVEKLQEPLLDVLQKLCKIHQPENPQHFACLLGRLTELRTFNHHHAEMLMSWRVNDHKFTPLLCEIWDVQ

## O=C(O)CBr
[1]
  Potency: > 92 µM (inactive)
[2]
  Potency: inactive
[3]
  Potency: inactive
[4]
  Potency: inactive
[5]
  outcome: inactive
[6]
  max response: -19.5%
[7]
  outcome: inactive
[8]
  Potency: inactive
[9]
  outcome: inactive
[10]
  activation: -0.316% (inactive)
[11]
  activation: -0.817% (inactive)
[12]
  Potency: inactive
[13]
  Potency: inactive

## CC(C)(C)OOC(=O)c1ccccc1
[3]
  Potency: inactive
[4]
  Potency: inactive
[14]
  Potency: inactive
[15]
  activation: 1.21% (inactive) and -1.74% (inactive)
[16]
  outcome: inactive
[6]
  max response: -0.545%
[7]
  outcome: inactive
[9]
  outcome: inactive
[17]
  Potency: inactive
[10]
  activation: -3.4% (inactive) and 2.14% (inactive)
[12]
  Potency: inactive
[13]
  Potency: inactive

## Nc1ncc([N+](=O)[O-])s1
[2]
  Potency: inactive
[3]
  Potency: inactive
[4]
  Potency: inactive
[18]
  Potency: inactive
[19]
  Potency: inactive
[20]
  activation: -2.74% (inactive)
[16]
  outcome: inactive
[5]
  outcome: inactive
[6]
  max response: 30.2%
[7]
  outcome: inactive
[9]
  outcome: inactive
[10]
  activation: -4.14% (inactive)
[11]
  activation: 1.78% (inactive)
[12]
  Potency: inactive

## Oc1c(Cl)cccc1Cl
[1]
  Potency: > 92 µM (inactive)
[2]
  Potency: inactive
[3]
  Potency: inactive
[4]
  Potency: inactive
[14]
  Potency: inactive
[18]
  Potency: inactive
[19]
  Potency: inactive
[5]
  outcome: inactive
[6]
  max response: 38.7%
[7]
  outcome: inactive
[9]
  outcome: inactive
[11]
  activation: 0.939% (inactive)
[12]
  Potency: inactive
[13]
  Potency: inactive

## N#CCc1ccccc1
[2]
  Potency: inactive
[3]
  Potency: inactive
[4]
  Potency: inactive
[14]
  Potency: inactive
[18]
  Potency: inactive
[19]
  Potency: inactive
[5]
  outcome: inactive
[6]
  max response: -33.3%
[7]
  outcome: inactive
[8]
  Potency: inactive
[10]
  activation: -0.84% (inactive)
[11]
  activation: -0.841% (inactive)
[12]
  Potency: inactive
[13]
  Potency: inactive
